PLK1 PBD inh – PLK1 (human) polo-box domain binding inhibition | P53350 | Plk1 PBD binding of FITC phosphopeptide, fluorescence polarization | Potency, µM, usual class: inhibitors | actives 2.8% (n = 360,000) | AID 720504; note: series mostly up to about 57 µM; nearly all actives have a fitted effect of over 65% in size
Target sequence (P53350 whole entry, looked up, the tested form may be a part): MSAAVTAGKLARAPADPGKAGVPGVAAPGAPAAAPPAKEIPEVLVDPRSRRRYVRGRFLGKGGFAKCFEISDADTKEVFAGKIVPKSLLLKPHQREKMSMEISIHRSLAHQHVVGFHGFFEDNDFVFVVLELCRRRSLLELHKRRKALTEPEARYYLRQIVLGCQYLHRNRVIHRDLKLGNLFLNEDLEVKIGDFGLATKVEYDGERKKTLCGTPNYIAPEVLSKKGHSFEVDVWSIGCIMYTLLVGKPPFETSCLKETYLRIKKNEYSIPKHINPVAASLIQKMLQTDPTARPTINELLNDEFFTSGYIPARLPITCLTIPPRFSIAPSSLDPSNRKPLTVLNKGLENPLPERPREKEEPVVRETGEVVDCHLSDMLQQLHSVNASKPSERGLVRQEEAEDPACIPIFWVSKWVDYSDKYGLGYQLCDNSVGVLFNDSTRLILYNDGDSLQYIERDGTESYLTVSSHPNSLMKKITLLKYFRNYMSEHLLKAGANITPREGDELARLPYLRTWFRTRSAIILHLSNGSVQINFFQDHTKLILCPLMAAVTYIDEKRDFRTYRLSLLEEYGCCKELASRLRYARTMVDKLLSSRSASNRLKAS
VP16 counter – counter-screen for ROR gamma inhibitors: Gal4-VP16 reporter; Drosophila S2 Gal4-VP16 UAS-luciferase, luminescence, 20 h; Potency, µM (highest dose often 53.6 µM), most hits filed as inhibitors; actives 3.5% (n = 310,000); AID 2546;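 note: Gal4-VP16 expression switched on by copper sulfate through the metallothionein promoter; nearly all actives have a fitted effect of over 50% in size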
Sfp PPTase inh – inhibitors of Bacillus subtilis Sfp phosphopantetheinyl transferase. Biochemical Sfp PPTase activity, qHTS. Q9F4F7. AID 1490. actives 3.5% (n = 310,000). Potency, µM, actives largely listed as inhibitors;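 note: the enzyme is Sfp with the accession as filed and its product quenches rhodamine fluorescence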
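Compounds were incubated with enzyme (final 15 nM) for 15 min at room temperature before substrate addition started the reaction. Fluorescence at 525 nm excitation, 598 nm emission was recorded immediately and after 30 minutes.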
RORg inh – blocks mouse ROR gamma transcriptional activity; P51450; actives 5.4% (n = 310,000); Potency, µM (highest dose often 53.6 µM), hits mostly inhibitors; Drosophila S2 Gal4-RORgamma UAS-luciferase reporter, 20 h; note: nearly all actives have a fitted effect of over 60% in size
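Stably transfected Drosophila Schneider cells are the test system, with ROR gamma fused to Gal4 and luciferase under UAS control; luminescence is read after 20 hr of 700 uM copper sulfate induction at ambient temperature.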
ALDH1A1 inh – ALDH1A1 (human) enzyme inhibition | Purified ALDH1A1, NADH fluorescence, propionaldehyde substrate | P00352 | Potency, µM (series often up to 75.3 µM), hits mostly inhibitors | actives 7.3% (n = 220,000); active = well fitted inhibition curve with a large enough effect, not every such curve was filed as active; inconclusive = small, poorly fitted or top-dose-only effect, or another doubt; inactive = no such curve, though single readings can be large or run the other way
Of the large screens only hits and unclear results are named; the others gave an inactive call. This is a sample that favours compounds with a hit; in the whole collection about 12% have one here. Unless noted, calls come from the whole dose curve; as a rule, active = well fitted curve in the direction sought with a large enough effect; inconclusive = small, poorly fitted or top-dose-only effect, or another doubt; inactive = no such curve, though single readings can be large; an effect the other way counts as inactive or inconclusive.

O=C(CSc1nc(-c2ccc(F)cc2)nc2c1Cc1ccccc1O2)Nc1cccc(C(=O)O)c1	PLK1 PBD inh 10.6µM
COC(=O)N[C@@H](c1cccc(F)c1)[C@@H](C)[N+](=O)[O-]	none (no result: PLK1 PBD inh)
N#CC1=C(N)SC(N)=C(C#N)C1C1C=CCCC1 (stereo not drawn)	VP16 counter inconclusive, Sfp PPTase inh 40µM, RORg inh inconclusive, ALDH1A1 inh 22µM
O=c1c2ccccc2ncn1CCCCOc1ccc(Br)cc1	none
COc1ccc(-c2nc(CN3CCCCC3c3nccn3C)c(C)o2)c(C)c1C (stereo not drawn)	VP16 counter inconclusive, RORg inh 4.5µM
Cc1ccccc1COC(=O)CNC(=O)c1sc2ccccc2c1Cl	none (no result: VP16 counter, Sfp PPTase inh, RORg inh, ALDH1A1 inh)
CC(/C=C1\SC(=S)N(NC(=O)c2ccncc2)C1=O)=C\c1ccccc1	Sfp PPTase inh 45µM (no result: ALDH1A1 inh)
COc1ccccc1N1CCN(C(=S)Nc2cccc(C)c2)CC1	VP16 counter 20µM, RORg inh 5µM
C=CCOC(=O)N[C@@H](c1cccs1)C(C(C)=O)C(C)=O	none (no result: PLK1 PBD inh)
Cn1nc(C2CC2)cc1NC(=O)C1(C)CCN1C(=O)Cc1ccc(-c2ccccc2)cc1 (stereo not drawn)	none (no result: VP16 counter, Sfp PPTase inh, RORg inh, ALDH1A1 inh)
COc1cnc(-c2cccc(C(F)(F)F)c2)c(NC(=O)c2cc3ccccc3s2)n1	none (no result: VP16 counter, Sfp PPTase inh, RORg inh, ALDH1A1 inh)
CCOC(=O)C1=CN(Cc2ccco2)S(=O)(=O)N(C)C1CC (stereo not drawn)	none (no result: VP16 counter, Sfp PPTase inh, RORg inh, ALDH1A1 inh)
Cc1ccc(C)c(-c2cc(C(=O)NNC(=S)NCC(C)C)c3ccccc3n2)c1	VP16 counter inconclusive, RORg inh 1.1µM, ALDH1A1 inh inconclusive
COc1cc(SC)ccc1C(=O)Nc1ccc(C)cc1C	ALDH1A1 inh inconclusive
S=C(Nc1ccccc1)Nc1nc2ccccc2n1CCOc1ccc(Br)cc1	VP16 counter 2.24µM, RORg inh 1.78µM, ALDH1A1 inh 9.46µM
COC(=O)[C@]12CCCCC=C1N(Cc1ccc3c(c1)OCO3)C(=O)[C@H](CC(=O)N1CCN(C(=O)C3CC3)CC1)C2	none (no result: VP16 counter, Sfp PPTase inh, RORg inh, ALDH1A1 inh)
N#Cc1ccc(N2C(=O)[C@@H]3C(C(=O)c4cnccn4)=NN[C@@H]3C2=O)cc1	Sfp PPTase inh 17.8µM, ALDH1A1 inh 14.1µM
CON/C=N/C(=S)Nc1ncc(C(F)(F)F)cc1Cl	VP16 counter inconclusive, Sfp PPTase inh 11µM, RORg inh 0.56µM, ALDH1A1 inh inconclusive
CSc1ncccc1C(=O)Nc1ncc(C)s1	RORg inh 11µM (no result: ALDH1A1 inh)
CCC(=O)Nc1ccc(C(=O)N/N=C/c2ccccc2[N+](=O)[O-])cc1	ALDH1A1 inh 28µM
O=S(=O)(/N=C(\c1ccc(F)cc1)N1CCOCC1)c1ccccc1	none (no result: VP16 counter, Sfp PPTase inh, RORg inh, ALDH1A1 inh)
N/C(Cc1nc2ccccc2s1)=N\O	RORg inh inconclusive (no result: ALDH1A1 inh)
CCOc1ccc(NC(=O)CSc2nccn2Cc2ccco2)cc1	VP16 counter inconclusive (no result: ALDH1A1 inh)
CN(C)S(=O)(=O)c1cccc(NC(=O)CSc2cccc3cccnc23)c1	PLK1 PBD inh 11µM, VP16 counter inconclusive, RORg inh 10µM (no result: ALDH1A1 inh)
COc1cc(C(=O)N2CCCCC2c2cc(C(=O)Nc3ccccc3Cl)no2)cc(OC)c1C (stereo not drawn)	none (no result: VP16 counter, Sfp PPTase inh, RORg inh, ALDH1A1 inh)
COc1ccc(CN2C(=O)/C(=C/c3ccc(-c4ccc(Cl)c(C(=O)O)c4)o3)SC2=S)cc1	Sfp PPTase inh 50µM, ALDH1A1 inh inconclusive (no result: PLK1 PBD inh)
COc1ccc(OC2C(=O)N(c3ccc(F)cc3)C2c2ccc(OC)c(OC)c2)cc1 (stereo not drawn)	none
CCOc1ccc(Cc2nnc(SCC(=O)c3ccc(OC)cc3)o2)cc1	ALDH1A1 inh inconclusive
O=C(NCC1CCCO1)C1c2ccccc2Oc2ccccc21 (stereo not drawn)	none
CCC(Cc1c(I)cc(I)c(O)c1I)C(=O)O (stereo not drawn)	Sfp PPTase inh 56µM (no result: PLK1 PBD inh, ALDH1A1 inh)
Cc1nc2cc(NC(=O)c3ccc(Br)s3)ccc2s1	VP16 counter inconclusive, RORg inh 5µM (no result: ALDH1A1 inh)
Cc1ccc(C)c(-n2nnnc2SCC(=O)c2ccc3c(c2)NC(=O)CO3)c1	RORg inh inconclusive, ALDH1A1 inh 0.63µM
O=C(CSc1nc2ccccc2s1)Nc1cc(C(=O)O)cc(C(=O)O)c1	PLK1 PBD inh inconclusive, Sfp PPTase inh 56µM
CCCOc1ccc(C(=O)C(CN2CCOCC2)c2ccccc2)cc1 (stereo not drawn)	VP16 counter inconclusive, RORg inh 13µM
Cc1ccsc1/C=C1\Oc2cc(OCC(=O)c3ccccc3)ccc2C1=O	VP16 counter inconclusive, RORg inh 16µM
Nc1nc2ccc(Cl)cc2cc1C(=O)NCCc1c[nH]c2ccccc12	none (no result: VP16 counter, Sfp PPTase inh, RORg inh, ALDH1A1 inh)
N#CCC(=O)Nc1ccc(C(=O)N2CCN(c3ccccn3)CC2)cc1	none (no result: ALDH1A1 inh)
COc1cc(OC)cc(C(=O)NC2CCN(Cc3nnnn3Cc3cccs3)CC2)c1	ALDH1A1 inh 13µM
COC(=O)c1ccc(C)c(-n2c(C)cc(C=O)c2C)c1	ALDH1A1 inh 1.78µM
Cc1oc(-c2ccc(Cl)cc2)cc1C(=O)O	VP16 counter inconclusive, RORg inh 14.1µM (no result: ALDH1A1 inh)
Cn1c(=O)c2c(ncn2Cc2ccccc2)n(C)c1=O	PLK1 PBD inh 26.7µM
C=C(C)COc1ccc(-c2nc(N)nc(C)c2Oc2ccccc2OC)c(O)c1	none
COc1ccc(-c2nnc(NC(=O)C(C)C)o2)cc1	VP16 counter inconclusive, RORg inh 11.2µM
COc1ccc2[nH]cc(CCNc3ncncc3-c3cccc(NS(C)(=O)=O)c3)c2c1	Sfp PPTase inh inconclusive (no result: PLK1 PBD inh)
Fc1ccccc1Nc1n[nH]c(=S)s1	PLK1 PBD inh 29.9µM, Sfp PPTase inh 50.1µM, ALDH1A1 inh 7.08µM
N#C/C(=C\c1ccc(OCc2ccc(C(=O)O)cc2)cc1)C(=O)NCc1ccccc1	PLK1 PBD inh inconclusive (no result: ALDH1A1 inh)
COc1ccccc1N1CCN(C(=O)c2cc(=O)c3ccc(C)cc3o2)CC1	none (no result: ALDH1A1 inh)
O=c1c(CCc2ccccc2)nc2cnc(N3CCOCC3)nc2n1-c1ccccc1	ALDH1A1 inh inconclusive (no result: PLK1 PBD inh)
CCN(CC(=O)Nc1sc2c(c1C#N)CCCC2)Cc1nc2ccccc2c(=O)[nH]1	VP16 counter inconclusive, RORg inh 5.6µM, ALDH1A1 inh inconclusive
CCC(=O)N(C)/C=C1\Sc2ccccc2C1=O	none
CC(C)=CCC[C@H](C)CC1Cc2[nH]c(=S)[nH]c(=O)c2C(c2ccc(Cl)cc2)O1 (stereo partly drawn)	none (no result: VP16 counter, Sfp PPTase inh, RORg inh, ALDH1A1 inh)
Cc1cc(C)n(-c2nc(N(c3ccccc3)c3ccccc3)nc(-n3nc(C)cc3C)n2)n1	VP16 counter 5.6µM, Sfp PPTase inh 50µM, RORg inh 5.6µM
O=C(NC(=S)Nc1ccccc1)c1cccs1	VP16 counter 8.91µM, Sfp PPTase inh 44.7µM, RORg inh 5.01µM (no result: ALDH1A1 inh)
CCCCC(NC(=O)c1ccccc1)C(=O)OCC(=O)N1c2ccccc2Sc2ccccc21 (stereo not drawn)	ALDH1A1 inh 40µM
COc1cc2[nH]c(=S)n(Cc3ccc(C)cc3)c(=O)c2cc1OC	VP16 counter 3.16µM, Sfp PPTase inh 56.2µM, RORg inh 1.78µM
Cc1cc(C)cc(N2C(=O)CC(Sc3nnnn3-c3ccccc3)C2=O)c1 (stereo not drawn)	PLK1 PBD inh inconclusive, VP16 counter 7.1µM, RORg inh inconclusive, ALDH1A1 inh 14µM
